From the supplement of paper PMC6411743
± gives the standard deviation of the averaged measurements. The full data set covers some 6,500 targets. This sample favours those with the largest changes.

Compound: Nc1ncnc2c1ncn2[C@@H]1O[C@H](COP(=O)(O)OP(=O)(O)OP(=O)(O)O)[C@@H](O)[C@H]1O [adenosine triphosphate]
Experiment: NP40-soluble protein abundance relative to vehicle (solubility fold change) (ratio); higher = more soluble protein in presence of ATP
How it was run: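 Values are fold changes against the detergent-processed vehicle, based on vsn-normalised intensities. Jurkat crude lysate was treated at eight concentrations from 0.1 to 10 mM (10 min at room temperature, then 3 min at 37 °C), solubilised with 0.8% NP40 and benzonase, ultracentrifuged and analysed by TMT-labelled LC-MS/MS over three independent experiments.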

Chain of UniProt P16150 (P16150 whole entry): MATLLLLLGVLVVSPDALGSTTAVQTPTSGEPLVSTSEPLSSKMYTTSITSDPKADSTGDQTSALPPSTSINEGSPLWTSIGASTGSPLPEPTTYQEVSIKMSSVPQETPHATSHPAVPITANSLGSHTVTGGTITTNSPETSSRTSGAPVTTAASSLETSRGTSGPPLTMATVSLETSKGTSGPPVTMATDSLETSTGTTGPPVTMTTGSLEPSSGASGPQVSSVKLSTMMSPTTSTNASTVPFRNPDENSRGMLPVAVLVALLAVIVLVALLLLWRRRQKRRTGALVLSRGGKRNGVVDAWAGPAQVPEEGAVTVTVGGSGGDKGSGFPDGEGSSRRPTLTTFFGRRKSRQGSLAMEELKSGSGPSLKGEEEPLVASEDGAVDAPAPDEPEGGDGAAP
Chain of UniProt P50897 (P50897 whole entry): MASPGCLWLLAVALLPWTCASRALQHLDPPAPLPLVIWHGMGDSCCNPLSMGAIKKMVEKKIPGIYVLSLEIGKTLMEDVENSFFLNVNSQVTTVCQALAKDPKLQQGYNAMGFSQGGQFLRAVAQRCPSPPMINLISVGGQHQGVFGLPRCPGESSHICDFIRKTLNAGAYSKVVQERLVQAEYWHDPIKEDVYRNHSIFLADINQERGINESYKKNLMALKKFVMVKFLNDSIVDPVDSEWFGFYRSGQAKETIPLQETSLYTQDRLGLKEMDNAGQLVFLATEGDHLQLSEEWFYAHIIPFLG
Chain of UniProt P49903 (P49903 whole entry): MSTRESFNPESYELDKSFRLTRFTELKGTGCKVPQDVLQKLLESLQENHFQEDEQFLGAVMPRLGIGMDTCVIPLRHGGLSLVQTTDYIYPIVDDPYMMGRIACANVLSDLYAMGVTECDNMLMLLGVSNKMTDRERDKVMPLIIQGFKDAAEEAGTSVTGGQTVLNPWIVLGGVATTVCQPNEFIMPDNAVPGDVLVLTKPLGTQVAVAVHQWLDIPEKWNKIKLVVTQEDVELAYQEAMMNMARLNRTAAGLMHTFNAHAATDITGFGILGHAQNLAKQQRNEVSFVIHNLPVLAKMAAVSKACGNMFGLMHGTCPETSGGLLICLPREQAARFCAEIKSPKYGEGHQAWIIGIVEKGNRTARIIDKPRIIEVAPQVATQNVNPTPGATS
Chain of UniProt P41252 (P41252 whole entry): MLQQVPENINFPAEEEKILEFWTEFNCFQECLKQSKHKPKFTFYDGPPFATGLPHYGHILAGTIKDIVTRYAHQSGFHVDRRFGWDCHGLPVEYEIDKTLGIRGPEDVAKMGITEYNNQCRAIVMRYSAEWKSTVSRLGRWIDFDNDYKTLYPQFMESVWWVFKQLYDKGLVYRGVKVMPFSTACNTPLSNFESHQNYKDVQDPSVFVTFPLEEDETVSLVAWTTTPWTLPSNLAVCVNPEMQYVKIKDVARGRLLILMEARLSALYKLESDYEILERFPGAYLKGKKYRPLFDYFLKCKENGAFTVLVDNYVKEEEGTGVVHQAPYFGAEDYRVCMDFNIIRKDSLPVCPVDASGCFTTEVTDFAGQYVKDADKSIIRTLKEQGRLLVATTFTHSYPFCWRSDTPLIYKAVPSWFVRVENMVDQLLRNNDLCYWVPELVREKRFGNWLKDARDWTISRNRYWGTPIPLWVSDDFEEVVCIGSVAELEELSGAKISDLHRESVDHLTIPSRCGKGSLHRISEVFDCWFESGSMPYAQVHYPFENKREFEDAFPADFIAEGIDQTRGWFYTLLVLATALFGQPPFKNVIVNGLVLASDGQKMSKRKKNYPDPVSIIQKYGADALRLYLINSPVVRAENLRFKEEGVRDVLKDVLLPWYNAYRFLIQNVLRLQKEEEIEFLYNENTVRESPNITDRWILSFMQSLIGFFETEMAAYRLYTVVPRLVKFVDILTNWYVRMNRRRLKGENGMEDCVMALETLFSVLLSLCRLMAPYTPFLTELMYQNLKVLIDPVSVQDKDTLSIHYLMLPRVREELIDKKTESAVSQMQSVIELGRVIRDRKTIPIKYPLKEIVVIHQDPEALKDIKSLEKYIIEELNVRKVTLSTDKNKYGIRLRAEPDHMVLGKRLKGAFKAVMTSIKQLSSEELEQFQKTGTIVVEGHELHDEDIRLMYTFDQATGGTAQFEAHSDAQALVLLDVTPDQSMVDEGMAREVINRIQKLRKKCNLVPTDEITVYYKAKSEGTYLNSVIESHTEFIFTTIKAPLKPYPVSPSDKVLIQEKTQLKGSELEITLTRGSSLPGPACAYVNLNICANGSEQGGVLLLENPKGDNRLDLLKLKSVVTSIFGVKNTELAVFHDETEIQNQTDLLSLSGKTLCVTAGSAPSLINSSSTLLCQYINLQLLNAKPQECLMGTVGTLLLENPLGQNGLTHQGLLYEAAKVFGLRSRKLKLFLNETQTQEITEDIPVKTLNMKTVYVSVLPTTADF
Chain of UniProt P36405 (P36405 whole entry): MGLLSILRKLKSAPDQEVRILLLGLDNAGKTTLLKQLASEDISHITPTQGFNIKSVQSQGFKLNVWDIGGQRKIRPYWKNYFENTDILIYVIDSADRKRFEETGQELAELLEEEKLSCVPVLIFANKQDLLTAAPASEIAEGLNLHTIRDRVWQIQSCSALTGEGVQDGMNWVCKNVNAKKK
Chain of UniProt P49711 (P49711 whole entry): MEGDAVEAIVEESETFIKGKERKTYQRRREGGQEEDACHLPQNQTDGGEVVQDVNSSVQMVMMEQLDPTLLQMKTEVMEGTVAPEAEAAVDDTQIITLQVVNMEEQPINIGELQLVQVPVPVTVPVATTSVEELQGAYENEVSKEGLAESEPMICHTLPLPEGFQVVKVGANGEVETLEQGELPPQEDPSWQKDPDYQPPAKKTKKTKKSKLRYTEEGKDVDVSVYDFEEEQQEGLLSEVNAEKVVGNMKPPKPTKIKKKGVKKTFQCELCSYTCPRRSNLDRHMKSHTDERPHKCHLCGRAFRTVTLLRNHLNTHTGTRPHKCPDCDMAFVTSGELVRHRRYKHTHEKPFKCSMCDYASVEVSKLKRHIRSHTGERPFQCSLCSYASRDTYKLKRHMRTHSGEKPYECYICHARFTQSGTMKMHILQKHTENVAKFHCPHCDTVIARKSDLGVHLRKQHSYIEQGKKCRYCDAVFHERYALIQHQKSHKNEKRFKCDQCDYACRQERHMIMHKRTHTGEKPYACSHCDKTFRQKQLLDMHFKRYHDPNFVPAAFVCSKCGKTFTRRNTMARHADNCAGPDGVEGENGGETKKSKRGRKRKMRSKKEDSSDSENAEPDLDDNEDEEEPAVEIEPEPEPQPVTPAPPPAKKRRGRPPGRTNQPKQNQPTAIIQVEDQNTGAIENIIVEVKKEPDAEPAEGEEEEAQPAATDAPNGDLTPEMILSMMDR
Chain of UniProt P13674 (P13674 whole entry): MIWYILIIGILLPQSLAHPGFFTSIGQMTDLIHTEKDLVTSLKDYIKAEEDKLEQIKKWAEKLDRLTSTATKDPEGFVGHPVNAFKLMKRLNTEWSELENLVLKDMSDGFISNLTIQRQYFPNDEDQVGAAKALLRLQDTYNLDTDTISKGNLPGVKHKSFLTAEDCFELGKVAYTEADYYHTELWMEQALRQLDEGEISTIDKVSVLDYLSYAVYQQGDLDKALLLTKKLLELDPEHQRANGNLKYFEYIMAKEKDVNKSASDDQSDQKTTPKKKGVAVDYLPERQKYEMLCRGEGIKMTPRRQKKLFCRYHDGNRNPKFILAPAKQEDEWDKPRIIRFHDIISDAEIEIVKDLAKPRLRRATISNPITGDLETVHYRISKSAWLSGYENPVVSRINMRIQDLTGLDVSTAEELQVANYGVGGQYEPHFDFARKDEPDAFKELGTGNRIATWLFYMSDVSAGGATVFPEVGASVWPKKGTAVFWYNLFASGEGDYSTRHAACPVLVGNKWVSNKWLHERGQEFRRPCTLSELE
Chain of UniProt P05423 (P05423 whole entry): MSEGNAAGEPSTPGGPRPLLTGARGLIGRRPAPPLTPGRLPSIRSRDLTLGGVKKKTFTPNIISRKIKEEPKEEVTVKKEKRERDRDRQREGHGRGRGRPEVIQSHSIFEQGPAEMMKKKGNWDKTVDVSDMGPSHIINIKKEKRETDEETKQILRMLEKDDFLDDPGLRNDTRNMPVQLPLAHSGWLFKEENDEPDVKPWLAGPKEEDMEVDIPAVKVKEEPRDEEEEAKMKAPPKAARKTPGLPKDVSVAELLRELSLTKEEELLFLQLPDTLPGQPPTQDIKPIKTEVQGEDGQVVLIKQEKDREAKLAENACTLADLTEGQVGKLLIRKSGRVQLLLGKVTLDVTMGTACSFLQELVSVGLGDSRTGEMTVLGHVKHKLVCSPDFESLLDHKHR
Chain of UniProt P60228 (P60228 whole entry): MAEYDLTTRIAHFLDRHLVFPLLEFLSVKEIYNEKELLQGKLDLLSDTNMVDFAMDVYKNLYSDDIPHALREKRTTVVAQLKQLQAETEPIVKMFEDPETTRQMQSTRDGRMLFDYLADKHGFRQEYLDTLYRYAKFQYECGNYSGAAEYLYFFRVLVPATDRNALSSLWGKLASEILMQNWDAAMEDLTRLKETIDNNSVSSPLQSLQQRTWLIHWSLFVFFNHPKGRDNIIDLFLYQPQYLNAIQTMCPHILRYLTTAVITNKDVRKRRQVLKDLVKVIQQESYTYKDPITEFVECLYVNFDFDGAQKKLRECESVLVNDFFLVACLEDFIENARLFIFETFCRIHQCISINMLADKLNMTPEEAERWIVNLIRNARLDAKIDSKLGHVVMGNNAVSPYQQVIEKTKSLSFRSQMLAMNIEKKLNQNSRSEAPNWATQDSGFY
Chain of UniProt P01034 (P01034 whole entry): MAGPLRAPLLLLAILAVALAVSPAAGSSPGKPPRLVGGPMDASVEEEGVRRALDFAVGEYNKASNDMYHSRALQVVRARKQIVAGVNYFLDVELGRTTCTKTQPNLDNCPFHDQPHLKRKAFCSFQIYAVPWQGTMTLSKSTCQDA
Chain of UniProt P07737 (P07737 whole entry): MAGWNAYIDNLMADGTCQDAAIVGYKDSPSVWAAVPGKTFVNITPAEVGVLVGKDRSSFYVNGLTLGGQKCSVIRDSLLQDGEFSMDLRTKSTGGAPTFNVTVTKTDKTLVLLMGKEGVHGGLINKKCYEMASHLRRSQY

Target	NP40-soluble protein abundance (concentration: 1mM)	NP40-soluble protein abundance (concentration: 2mM)	NP40-soluble protein abundance (concentration: 4mM)	NP40-soluble protein abundance (concentration: 6mM)	NP40-soluble protein abundance (concentration: 8mM)	NP40-soluble protein abundance (concentration: 10mM)
CCT8 (UniProt P50990)	0.976 ± 0.029	0.909 ± 0.033	0.823 ± 0.036	0.86 ± 0.12	0.842 ± 0.081	0.835 ± 0.063
PPT1 (UniProt P50897)	0.942 ± 0.054	0.92 ± 0.019	0.877 ± 0.034	0.957 ± 0.035	0.903 ± 0.016	0.86 ± 0.039
P0DN76|Q01081|Q01081-2 (UniProt Q01081+P0DN76)	2.11 ± 0.23	2.14 ± 0.2	2.22 ± 0.17	2.36 ± 0.16	2.27 ± 0.11	2.24 ± 0.17
UniProt O94925|O94925-3	1.02 ± 0.071	0.968 ± 0.035	0.981 ± 0.078	0.944 ± 0.05	0.978 ± 0.061	0.947 ± 0.039
RHOA (UniProt P61586)	0.996 ± 0.14	1.01 ± 0.078	0.968 ± 0.06	1.09 ± 0.069	0.939 ± 0.023	0.944 ± 0.027
UniProt Q06787-5|Q06787-6|Q06787-8|Q06787|Q06787-3|Q06787-7|Q06787-9|R9WNI0	1.16 ± 0.14	1.27 ± 0.1	1.56 ± 0.17	1.83 ± 0.13	2.14 ± 0.19	2.48 ± 0.15
UniProt P13674|P13674-2	1.01 ± 0.0016	1.01 ± 0.022	0.994 ± 0.027	1.03 ± 0.054	1.01 ± 0.034	1.04 ± 0.045
UniProt Q02880-2	1.28 ± 0.061	1.36 ± 0.045	1.57 ± 0.067	1.73 ± 0.13	1.99 ± 0.11	2.07 ± 0.057
CTDSPL2 (UniProt Q05D32)	1.13 ± 0.11	1.13 ± 0.07	1.27 ± 0.09	1.32 ± 0.082	1.33 ± 0.14	1.47 ± 0.03
SNAP29 (UniProt O95721)	0.967 ± 0.086	0.943 ± 0.043	0.939 ± 0.055	0.967 ± 0.04	0.939 ± 0.036	0.877 ± 0.046
UniProt P59190	1.18 ± 0.054	2.37 ± 1.5	1.25 ± 0.21	1.16 ± 0.23	1.22 ± 0.2	1.18 ± 0.15
EMD (UniProt P50402)	1.13 ± 0.096	1.16 ± 0.1	1.14 ± 0.11	1.11 ± 0.1	1.12 ± 0.086	1.15 ± 0.05
CTCF (UniProt P49711)	1.02 ± 0.027	0.993 ± 0.036	0.972 ± 0.034	0.895 ± 0.046	0.927 ± 0.032	0.894 ± 0.027
UniProt P60228	0.999 ± 0.024	0.999 ± 0.051	1.08 ± 0.035	1.23 ± 0.063	1.34 ± 0.073	1.49 ± 0.12
UniProt P49903|P49903-2	1 ± 0.039	0.992 ± 0.02	0.962 ± 0.049	0.979 ± 0.068	0.966 ± 0.052	0.96 ± 0.042
PFN1 (UniProt P07737)	0.941 ± 0.059	0.934 ± 0.049	0.918 ± 0.027	0.92 ± 0.059	0.891 ± 0.015	0.911 ± 0.034
SPN (UniProt P16150)	0.828 ± 0.17	0.803 ± 0.16	0.812 ± 0.13	0.835 ± 0.14	0.765 ± 0.094	0.71 ± 0.2
IARS (UniProt P41252)	1.1 ± 0.14	1 ± 0.072	0.974 ± 0.058	0.905 ± 0.059	1.05 ± 0.035	0.975 ± 0.078

Target	NP40-soluble protein abundance (concentration: 1mM)	NP40-soluble protein abundance (concentration: 2mM)	NP40-soluble protein abundance (concentration: 4mM)	NP40-soluble protein abundance (concentration: 6mM)	NP40-soluble protein abundance (concentration: 8mM)	NP40-soluble protein abundance (concentration: 10mM)
UniProt P28908|P28908-3	0.986 ± 0.073	0.999 ± 0.0037	1.08 ± 0.13	0.992 ± 0.073	0.951 ± 0.041	0.964 ± 0.026
DDX58 (UniProt O95786)	1.06 ± 0.097	1.03 ± 0.063	1 ± 0.05	0.978 ± 0.078	1.03 ± 0.056	1.01 ± 0.055
AGA (UniProt P20933)	0.925 ± 0.059	0.964 ± 0.07	0.978 ± 0.079	0.94 ± 0.081	0.914 ± 0.064	0.876 ± 0.071
PPP2CA (UniProt P67775)	0.959 ± 0.061	0.925 ± 0.0053	0.908 ± 0.021	0.962 ± 0.033	0.9033 ± 0.007	0.9 ± 0.085
CST3 (UniProt P01034)	0.964 ± 0.083	0.971 ± 0.063	1 ± 0.11	1.03 ± 0.11	1.05 ± 0.15	1.05 ± 0.14
UniProt P35251|P35251-2	1.23 ± 0.086	1.36 ± 0.093	1.45 ± 0.1	1.58 ± 0.11	1.51 ± 0.069	1.56 ± 0.084
UniProt P06493	1.05 ± 0.054	1.06 ± 0.053	1.03 ± 0.063	1.03 ± 0.1	1.05 ± 0.058	1.05 ± 0.015
MTHFD2 (UniProt P13995)	1.02 ± 0.018	1.01 ± 0.02	0.995 ± 0.04	1.01 ± 0.043	1.01 ± 0.032	1 ± 0.026
AP3M2 (UniProt P53677)	1.09 ± 0.019	1.08 ± 0.016	1.13 ± 0.043	1.02 ± 0.047	1.06 ± 0.051	1.08 ± 0.069
ATRN (UniProt O75882)	0.928 ± 0.039	0.947 ± 0.048	0.975 ± 0.015	0.959 ± 0.095	0.896 ± 0.01	0.899 ± 0.057
ZBTB11 (UniProt O95625)	1.03 ± 0.057	1.004 ± 0.0071	1.03 ± 0.053	0.949 ± 0.021	0.97 ± 0.015	0.979 ± 0.04
UniProt P50213|H0YLF8	0.98 ± 0.039	0.963 ± 0.04	0.922 ± 0.036	0.95 ± 0.058	0.949 ± 0.057	0.932 ± 0.043
UniProt P62854	0.92 ± 0.095	0.912 ± 0.11	0.911 ± 0.18	0.809 ± 0.13	0.745 ± 0.099	0.843 ± 0.13
UniProt P38398|P38398-7|P38398-4|P38398-8	1.02 ± 0.011	1.05 ± 0.071	1.03 ± 0.035	1.03 ± 0.086	1.02 ± 0.081	1.06 ± 0.03
ARL3 (UniProt P36405)	0.978 ± 0.0088	0.944 ± 0.057	0.937 ± 0.057	0.926 ± 0.066	0.945 ± 0.037	0.946 ± 0.049
UniProt P09471-2	1.04 ± 0.059	0.979 ± 0.043	0.949 ± 0.052	0.975 ± 0.1	0.9637 ± 0.0096	0.969 ± 0.014
POLR3D (UniProt P05423)	0.986 ± 0.095	0.962 ± 0.062	0.949 ± 0.071	0.963 ± 0.12	0.965 ± 0.064	0.963 ± 0.065
UniProt P49748|P49748-3	0.997 ± 0.081	0.989 ± 0.064	0.983 ± 0.027	0.934 ± 0.083	0.986 ± 0.015	0.973 ± 0.045
